Compound activity: PubChem, several laboratories
GDH-TPI counter-1 = counter-screen for M. tuberculosis FBA inhibitors: GDH-TPI coupled enzymes. inhibition, % at 4.8 µM. GDH-TPI coupled enzyme counterscreen, NADH absorbance. 360,000 tested, 1.2% active; in the data active = inhibition above about 30%;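 also: 0% = DMSO wells and 100% = wells lacking the enzyme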
PriA SSB inh = K. pneumoniae PriA-SSBct interaction inhibition | AID 1272365 | inhibition, % at 33 µM | 430,000 tested, 0.6% active | AlphaScreen SSBct-PriA binding, biotinylated peptide; in the data active = inhibition mostly above about 37%, no sharp cut-off; inactive = mostly below about 20%;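 also: plate controls were negative control peptide for no effect and reference peptide for full effect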
Mtb UGM inh = inhibitors of M. tuberculosis UDP-galactopyranose mutase. purified UGM, fluorescence polarization probe displacement. 320,000 tested, 0.06% active. P9WIQ1. inhibition, % at 10 µM; in the data active = inhibition above about 10%, passing the limit was not always enough
Target sequence (P9WIQ1 whole entry, looked up): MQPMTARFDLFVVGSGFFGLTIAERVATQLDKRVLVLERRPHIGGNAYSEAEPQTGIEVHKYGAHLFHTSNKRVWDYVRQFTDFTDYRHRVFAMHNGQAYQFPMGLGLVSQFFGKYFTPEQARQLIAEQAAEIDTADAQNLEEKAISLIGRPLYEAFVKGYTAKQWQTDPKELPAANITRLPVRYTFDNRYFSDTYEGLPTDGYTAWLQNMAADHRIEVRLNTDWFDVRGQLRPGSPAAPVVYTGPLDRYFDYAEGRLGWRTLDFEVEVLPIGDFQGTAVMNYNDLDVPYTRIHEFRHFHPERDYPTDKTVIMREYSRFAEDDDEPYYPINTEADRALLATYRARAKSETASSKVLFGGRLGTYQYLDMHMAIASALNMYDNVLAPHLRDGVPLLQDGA
Mtb FBA inh = inhibitors of M. tuberculosis fructose-bisphosphate aldolase; P9WQA3; purified M. tuberculosis FBA, fluorescence read-out; inhibition, % at 1 µM; 360,000 tested, 2.3% active; AID 588726;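 also: 0% = vehicle and 100% = reference inhibitor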
Target sequence (P9WQA3 whole entry, looked up): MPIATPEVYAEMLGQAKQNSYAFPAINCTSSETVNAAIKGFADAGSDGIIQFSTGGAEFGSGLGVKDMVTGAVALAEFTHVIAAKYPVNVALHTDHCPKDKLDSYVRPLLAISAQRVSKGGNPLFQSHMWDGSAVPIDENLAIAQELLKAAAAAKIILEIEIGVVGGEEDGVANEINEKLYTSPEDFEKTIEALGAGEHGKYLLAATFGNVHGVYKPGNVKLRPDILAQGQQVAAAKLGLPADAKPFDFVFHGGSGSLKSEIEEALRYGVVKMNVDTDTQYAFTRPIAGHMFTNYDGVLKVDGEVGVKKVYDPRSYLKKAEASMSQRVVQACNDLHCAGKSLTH
Mtb bLac sens = beta-lactam sensitization of Mtb H37Rv | M. tuberculosis H37Rv growth with meropenem, percent inhibition | inhibition, % at 25 µM | 330,000 tested, 0.27% active; call rule not given here;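 also: growth measured after seven days incubation then overnight dye step; 0% = bacteria only wells and 100% = bacteria with antibiotic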
Rv3671c inh = inhibitors of M. tuberculosis serine protease Rv3671c. inhibition, % at 5.96 µM. 320,000 tested, 0.048% active. AID 2606; in the data active = inhibition above about 38%;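 also: extracellular domain of Rv3671c used as enzyme; 0% = enzyme with DMSO and 100% = no enzyme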
Mtb FBA inh conf = Mtb FBA inhibition, confirmed; 5,600 tested, 78% active; inhibition, % at 1 µM; purified M. tuberculosis FBA, fluorescence read-out; shares compounds with Mtb FBA inh;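 also: 0% = vehicle wells and 100% = reference inhibitor wells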
GDH-TPI counter-2 = counter-screen for M. tuberculosis FBA inhibitors: GDH-TPI coupled enzyme inhibition; GDH-TPI coupled enzyme counterscreen, fluorescence; shares compounds with Mtb FBA inh; 5,600 tested, 81% active; inhibition, % at 1 µM; in the data active = inhibition above about 10%
An asterisk follows results filed as active; ? = inconclusive; nt = no result given; + = active, no number. Hits are enriched below; roughly 3.2% of the tested compounds scored in any of these assays. Rule as the data show it, unless noted: active = inhibition above about 27%; inactive = the rest.

SMILES | GDH-TPI counter-1 | PriA SSB inh | Mtb UGM inh | Mtb FBA inh | Mtb bLac sens | Rv3671c inh | Mtb FBA inh conf | GDH-TPI counter-2
Cc1sc2ncnc(N3CCN(C(=O)c4ccco4)CC3)c2c1C | -0.6 | -11.3 | -1.0 | 1.1 | -5.3 | -7.5 | nt | nt
COc1ccc2oc(C(=O)OCC(=O)Nc3cc(S(=O)(=O)N4CCOCC4)ccc3C)c(C)c2c1 | 8.6 | -20.9 | 1.0 | 31.9* | 1.8 | -51.2 | -3.4 | -4.7
CCOC(=O)NN1C(=O)c2ccccc2NC1c1cccnc1 (stereo not drawn) | -2.8 | -11.8 | -0.6 | 21.1 | -0.7 | 1.1 | nt | nt
Cc1cc(C)n2c(nc3ccccc32)c1C(=O)NCc1ccccc1 | 7.3 | -8.0 | 4.6 | 48.2* | -4.4 | -3.9 | 22.7 | 15.2*
O=C(NCC1CCCN1c1ccccc1)C(c1ccccc1)c1ccccc1 (stereo not drawn) | nt | -17.0 | nt | nt | nt | nt | nt | nt
COc1ccccc1-c1nc(C#N)c(N2CCc3ccccc3C2)o1 | 14.1 | 56.1* | -2.9 | 105.6* | 21.6 | 4.6 | -4.8 | -5.2
C[C@](O)(CNS(=O)(=O)Cc1ccccc1Cl)c1cccs1 | nt | -18.0 | nt | nt | nt | nt | nt | nt
CC1(C)Oc2cc3oc(=O)ccc3cc2C[C@@H]1O | 14.4 | 7.1 | 3.7 | 64.8* | 2.6 | 0.0 | 104.8* | 106.9*
CCc1ccc(-n2nnnc2SC(C)C(=O)Nc2ccc(S(N)(=O)=O)cc2)cc1 (stereo not drawn) | nt | 28.0 | nt | nt | nt | nt | nt | nt
Cc1c(OCC(=O)NCc2cccnc2)ccc2c3c(c(=O)oc12)CCC3 | 20.7 | 3.5 | -0.8 | 9.9 | ? | -10.4 | nt | nt
Cc1cncnc1N1CCN(C(=O)Nc2ccc3c(c2)OCO3)CC1 | nt | -18.0 | nt | nt | nt | nt | nt | nt
Cc1cccc(OCC(=O)NN=CCC(C)c2ccccc2)c1C (stereo not drawn) | nt | 1.2 | nt | nt | nt | nt | nt | nt
CCOC(=O)N1CCN(C(=O)c2ccc3nc4ccsc4c(=O)n3c2)CC1 | 24.8 | -9.1 | -2.0 | 29.1* | -9.2 | 0.3 | 3.6 | 7.1
O=C(c1cc(-c2cccs2)nc2ccccc12)N1CCN(S(=O)(=O)c2ccccc2)CC1 | 25.9 | -5.8 | -0.2 | 57.0* | 32.3 | -9.3 | 97.7* | 75.7*
O=C(Cc1noc2ccccc12)NCc1nnc2ccc(-c3cccs3)nn12 | nt | 0.0 | nt | nt | nt | nt | nt | nt
Nc1ccc2c(c1)C(=O)N(CCCCCC(=O)O)C2 | 3.9 | -11.1 | -2.2 | 38.5* | -6.8 | 3.3 | 121.0* | 110.2*
Cn1c(=O)c(-c2ccccc2)nc2ccccc21 | 9.6 | -22.3 | -0.5 | 44.4* | -13.3 | -3.1 | 58.8* | 38.9*
N#Cc1ccc(-c2cccs2)nc1SCc1cccnc1 | -1.5 | -6.4 | 0.8 | 34.5* | 40.5 | -1.8 | 12.4 | -5.0
CC(C)(C)NC(=O)c1nc2nc(-c3ccccc3)cc(C(F)(F)F)n2n1 | 0.8 | -5.2 | -1.2 | 31.8* | 9.2 | 6.1 | 90.5* | 62.3*
C=CCN1C(=O)C(CC(=O)O)SC1=Nc1cccc([N+](=O)[O-])c1 (stereo not drawn) | 1.3 | -0.5 | 1.5 | 2.4 | -8.2 | -5.6 | nt | nt
CCN(CC)CCNC(=O)c1cc2c(=O)n(CC)c3ccccc3c2s1 | 23.9 | 2.6 | -4.3 | 72.5* | 13.0 | -3.6 | 41.9* | 35.7*
COc1ccc(NC(=O)C(=O)NCC(c2ccc(N(C)C)cc2)N2CCCC2)cc1 (stereo not drawn) | nt | 1.0 | nt | nt | nt | nt | nt | nt
CNC(=O)c1ccsc1NC(=O)[C@@H]1CCCN1S(C)(=O)=O | nt | -5.0 | nt | nt | nt | nt | nt | nt
Cc1ccc2c(c1)C(c1ccc([N+](=O)[O-])cc1)=NNC(c1ccc(Br)cc1)=N2 | 11.8 | -8.4 | 0.5 | 4.2 | -5.3 | -0.8 | nt | nt
COc1ccc(N2CCN(C(=O)C(=O)Nc3ccc(C(F)(F)F)cc3)CC2)cc1 | nt | -4.0 | nt | nt | nt | nt | nt | nt
SMILES | GDH-TPI counter-1 | PriA SSB inh | Mtb UGM inh | Mtb FBA inh | Mtb bLac sens | Rv3671c inh | Mtb FBA inh conf | GDH-TPI counter-2
N#Cc1ccc2ccn(CC(=O)NC3CCCCCC3)c2c1 | -12.1 | -11.9 | -1.0 | 14.1 | 12.1 | -6.9 | nt | nt
CC(NS(=O)(=O)c1ccc(Oc2ccccc2Cl)cc1)C(=O)O (stereo not drawn) | nt | -11.0 | nt | nt | nt | nt | nt | nt
CCc1c(C)nc2cc(-c3ccc(OC)cc3)[nH]n2c1=O | 11.0 | 0.6 | 2.6 | 34.6* | 4.8 | -1.4 | + | +
Cc1nnc(NC(=O)CSc2nc3c(cnn3-c3cccc(Cl)c3)c(=O)[nH]2)s1 | nt | -1.0 | nt | nt | nt | nt | nt | nt
CCCCN(CC)C(=O)c1cc2c(=O)n3cccc(C)c3nc2s1 | 11.0 | 3.1 | -0.3 | 69.5* | 2.2 | -0.4 | + | 166.8*
O=C(Nc1ccc(-c2nc3ncccc3o2)cc1)c1ccco1 | 44.8* | -17.6 | 1.6 | 27.0* | 2.9 | -15.3 | 58.1* | 50.5*
C=CCOC(=O)COc1cc(C)cc2oc(=O)c3c(c12)CCC3 | 17.4 | -18.5 | 1.9 | 57.0* | 8.5 | -0.6 | + | 169.6*
O=C(CN1CCCCC1)Nc1c2c(nc3ccccc13)N(c1ccccc1)CC2 | 3.0 | -24.5 | -0.5 | 79.6* | 0.4 | 0.2 | 151.7* | 125.0*
CCc1nc2ccc(C(=O)NCCCN3CCN(c4ccc(F)cc4)CC3)cc2nc1CC | 0.9 | 5.3 | 0.5 | 4.1 | 7.3 | -9.2 | nt | nt
CC1CCN(c2oc(-c3ccc(F)cc3)nc2C#N)CC1 | 9.5 | 31.4 | 0.9 | 97.4* | -0.4 | -6.5 | -1.1 | -2.2
CCN(CC)CCCNC(=O)CCC(=O)Nc1ccc2nc(N3CCCCC3)cc(C)c2c1 | 6.9 | -8.0 | -1.0 | 107.9* | 0.4 | -8.4 | 87.5* | 94.5*
CNC(=O)c1cc2c(-c3ccccc3)nn(C)c2s1 | 6.7 | 2.1 | 3.1 | 72.8* | 0.3 | -16.3 | 102.3* | 79.7*
CC1=C(C#N)C(c2cccnc2)C2=C(CCCC2=O)N1 (stereo not drawn) | 4.0 | 4.2 | -0.6 | 33.9* | -4.1 | -1.8 | 127.5* | 99.5*
O=C(Cc1nnc(-c2cccc(Br)c2)o1)N1CCN(c2ccccc2)CC1 | nt | -10.0 | nt | nt | nt | nt | nt | nt
Cc1onc(-c2ccccc2)c1C(=O)NN=Cc1cc2c(cc1Cl)OCO2 | nt | 1.2 | nt | nt | nt | nt | nt | nt
Cc1cccc(NS(=O)(=O)Cc2ccccc2)n1 | 10.1 | -19.4 | -0.5 | 65.8* | -5.1 | -3.2 | 65.8* | 54.4*
CS(=O)(=O)N1CCC(C(=O)Nc2nnc(-c3ccc4c(c3)CCCC4)o2)CC1 | nt | -15.0 | nt | nt | nt | nt | nt | nt
O=c1c2c3c(sc2ncn1/N=C\c1cccnc1)CCC3 | nt | -16.0 | nt | nt | nt | nt | nt | nt
CCN(CC)C(=O)COc1ccc2c3c(c(=O)oc2c1)CCCC3 | 10.4 | -3.6 | 0.3 | 50.4* | 2.1 | -5.2 | 40.0* | 40.9*
Cn1nnc2c(NCCCN3CCCC3=O)ncnc21 | nt | 3.0 | nt | nt | nt | nt | nt | nt
O=S(=O)([N-]c1nc2ccccc2nc1-n1cc[n+](Cc2ccccc2)c1)c1ccc(Br)cc1 | 11.1 | 2.5 | 2.4 | 27.0* | -1.5 | -8.2 | + | 178.6*
O=C(CSCc1ccccc1)NCCNC(=O)c1ccc(NC(=O)C2CC2)cc1 | nt | -9.0 | nt | nt | nt | nt | nt | nt
Oc1c(Cl)cc(Cl)cc1/C=N/NC(=S)NC1CC2C=CC1C2 (stereo not drawn) | 15.9 | nt | 0.0 | 35.1* | 72.8 | 15.1 | 58.6* | 57.0*
CC1=CC(c2ccccc2)n2nc(N3C(=O)CCC3=O)nc2N1 (stereo not drawn) | 3.5 | -15.5 | 4.0 | 104.4* | 14.7 | -5.0 | 73.8* | 41.4*
